# How the values were obtained:
# Assay in all cases: DAPPL (digital affinity profiling via proximity ligation, sequencing); 10 mM Tris-HCl pH 7.5, 50 mM NaCl, 1 mM DTT, 4% glycerol, room temperature, 30 min; GST-TFs on glutathione beads, 16-mer random dsDNA library, 0.1% formaldehyde crosslink after washing; high values mean tight binding
# [1] = molecular target: T1, FEV (Homo sapiens, UniProt Q99581 1-238); settings: protein: recombinant; tags: N-terminal GST; dsDNA, one strand shown
# T1 sequence: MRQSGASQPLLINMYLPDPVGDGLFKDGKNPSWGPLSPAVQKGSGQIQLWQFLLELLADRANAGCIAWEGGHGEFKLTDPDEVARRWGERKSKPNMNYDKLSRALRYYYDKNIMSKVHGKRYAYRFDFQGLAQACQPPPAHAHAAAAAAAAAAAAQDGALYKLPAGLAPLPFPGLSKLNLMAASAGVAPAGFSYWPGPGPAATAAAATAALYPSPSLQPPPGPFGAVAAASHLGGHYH
# In short: (§1)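 Binding signal is each hexamer's read frequency for a factor divided by its frequency in the tag-only sample. The factors were GST-fused human transcription factors from yeast, captured on glutathione beads, DNA-barcoded and pooled with that sample. Pools were incubated with 200 nmole of a random double-stranded 16-mer DNA library in Tris/NaCl/DTT/glycerol buffer at room temperature for 30 min, then washed, crosslinked with 0.1% formaldehyde, proximity-ligated with BsaI/T4 ligase (1 h, 37 °C), PCR-amplified and sequenced on an Illumina NextSeq500.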
# [2] = molecular target: ETV5 (Homo sapiens, UniProt P41161 1-510); settings: protein: recombinant; tags: N-terminal GST; dsDNA, one strand shown
# Chain of ETV5 (P41161 whole entry): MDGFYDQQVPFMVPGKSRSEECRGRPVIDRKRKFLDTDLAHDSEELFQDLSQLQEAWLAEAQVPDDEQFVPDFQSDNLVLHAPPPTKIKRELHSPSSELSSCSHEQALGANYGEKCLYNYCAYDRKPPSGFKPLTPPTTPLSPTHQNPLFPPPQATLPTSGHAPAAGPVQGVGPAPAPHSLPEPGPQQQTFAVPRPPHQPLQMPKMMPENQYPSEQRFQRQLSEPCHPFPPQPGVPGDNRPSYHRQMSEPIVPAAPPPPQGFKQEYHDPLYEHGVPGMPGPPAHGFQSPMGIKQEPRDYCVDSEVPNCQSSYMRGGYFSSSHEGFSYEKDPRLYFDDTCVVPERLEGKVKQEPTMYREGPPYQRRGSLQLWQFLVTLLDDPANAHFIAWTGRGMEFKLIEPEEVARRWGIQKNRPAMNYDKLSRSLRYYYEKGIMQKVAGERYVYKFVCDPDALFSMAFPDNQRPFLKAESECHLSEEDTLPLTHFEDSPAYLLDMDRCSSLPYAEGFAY
# In short: as §1
# [3] = molecular target: HSF1 (Homo sapiens, UniProt Q00613 1-529); settings: protein: recombinant; tags: N-terminal GST; chain copies: 3; dsDNA, one strand shown
# Chain of HSF1 (Q00613 whole entry): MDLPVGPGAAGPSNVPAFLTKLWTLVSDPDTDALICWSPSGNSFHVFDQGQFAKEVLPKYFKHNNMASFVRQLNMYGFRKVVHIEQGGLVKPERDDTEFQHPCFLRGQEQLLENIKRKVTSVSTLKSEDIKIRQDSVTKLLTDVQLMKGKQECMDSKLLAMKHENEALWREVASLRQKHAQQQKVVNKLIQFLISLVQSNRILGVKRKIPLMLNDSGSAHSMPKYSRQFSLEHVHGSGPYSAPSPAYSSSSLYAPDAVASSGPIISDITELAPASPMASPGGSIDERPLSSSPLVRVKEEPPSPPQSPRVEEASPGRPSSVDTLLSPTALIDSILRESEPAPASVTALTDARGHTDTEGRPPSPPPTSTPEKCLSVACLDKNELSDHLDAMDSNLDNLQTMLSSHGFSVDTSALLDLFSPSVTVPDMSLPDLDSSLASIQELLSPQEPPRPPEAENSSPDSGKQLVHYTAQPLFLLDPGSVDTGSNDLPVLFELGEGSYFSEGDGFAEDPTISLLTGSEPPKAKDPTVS
# In short: as §1
# [4] = molecular target: T2, SPIC (Homo sapiens, UniProt Q8N5J4 1-248); settings: protein: recombinant; tags: N-terminal GST; dsDNA, one strand shown
# T2 sequence: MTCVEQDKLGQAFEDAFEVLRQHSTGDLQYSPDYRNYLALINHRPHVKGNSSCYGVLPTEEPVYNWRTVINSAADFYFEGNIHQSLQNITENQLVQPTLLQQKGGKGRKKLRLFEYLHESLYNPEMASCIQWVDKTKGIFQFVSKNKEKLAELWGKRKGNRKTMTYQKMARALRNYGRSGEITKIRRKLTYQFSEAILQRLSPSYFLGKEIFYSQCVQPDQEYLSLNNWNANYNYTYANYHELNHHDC
# In short: as §1
# [5] = molecular target: ELF4 (Homo sapiens, UniProt Q99607 1-663); settings: protein: recombinant; tags: N-terminal GST; dsDNA, one strand shown
# Chain of ELF4 (Q99607 whole entry): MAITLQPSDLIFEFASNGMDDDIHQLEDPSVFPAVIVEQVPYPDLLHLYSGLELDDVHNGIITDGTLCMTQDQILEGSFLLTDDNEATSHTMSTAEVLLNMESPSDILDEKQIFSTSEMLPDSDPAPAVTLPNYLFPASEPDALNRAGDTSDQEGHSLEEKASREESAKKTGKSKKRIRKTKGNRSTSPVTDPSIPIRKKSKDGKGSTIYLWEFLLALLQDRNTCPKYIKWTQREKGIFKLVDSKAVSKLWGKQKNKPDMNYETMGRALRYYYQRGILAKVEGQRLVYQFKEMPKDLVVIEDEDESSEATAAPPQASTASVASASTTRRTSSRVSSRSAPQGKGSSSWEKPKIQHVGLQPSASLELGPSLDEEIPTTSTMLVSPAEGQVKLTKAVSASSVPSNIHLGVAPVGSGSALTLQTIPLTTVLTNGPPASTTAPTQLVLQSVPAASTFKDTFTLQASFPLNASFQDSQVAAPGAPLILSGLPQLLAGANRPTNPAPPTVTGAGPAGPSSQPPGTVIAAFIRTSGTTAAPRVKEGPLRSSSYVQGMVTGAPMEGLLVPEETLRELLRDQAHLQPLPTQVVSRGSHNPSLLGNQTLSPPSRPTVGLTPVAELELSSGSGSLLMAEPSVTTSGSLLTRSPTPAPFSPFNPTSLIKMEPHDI
# In short: as §1
# [6] = molecular target: T3, ELK4 (Homo sapiens, UniProt P28324-2 1-405); settings: protein: recombinant; tags: N-terminal GST; dsDNA, one strand shown
# T3 sequence: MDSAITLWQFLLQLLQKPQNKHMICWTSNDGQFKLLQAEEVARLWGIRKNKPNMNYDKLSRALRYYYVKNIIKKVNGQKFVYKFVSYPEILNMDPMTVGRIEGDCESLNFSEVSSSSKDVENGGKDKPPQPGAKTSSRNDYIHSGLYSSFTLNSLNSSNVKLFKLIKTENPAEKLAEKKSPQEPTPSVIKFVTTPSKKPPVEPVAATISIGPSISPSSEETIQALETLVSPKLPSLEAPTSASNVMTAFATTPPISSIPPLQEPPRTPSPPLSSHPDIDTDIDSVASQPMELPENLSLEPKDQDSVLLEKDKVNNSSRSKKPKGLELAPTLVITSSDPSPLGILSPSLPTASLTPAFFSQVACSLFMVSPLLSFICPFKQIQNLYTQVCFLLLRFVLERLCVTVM
# In short: as §1
# [7] = molecular target: T4, ETV2 (Homo sapiens, UniProt O00321 1-342); settings: protein: recombinant; tags: N-terminal GST; dsDNA, one strand shown
# T4 sequence: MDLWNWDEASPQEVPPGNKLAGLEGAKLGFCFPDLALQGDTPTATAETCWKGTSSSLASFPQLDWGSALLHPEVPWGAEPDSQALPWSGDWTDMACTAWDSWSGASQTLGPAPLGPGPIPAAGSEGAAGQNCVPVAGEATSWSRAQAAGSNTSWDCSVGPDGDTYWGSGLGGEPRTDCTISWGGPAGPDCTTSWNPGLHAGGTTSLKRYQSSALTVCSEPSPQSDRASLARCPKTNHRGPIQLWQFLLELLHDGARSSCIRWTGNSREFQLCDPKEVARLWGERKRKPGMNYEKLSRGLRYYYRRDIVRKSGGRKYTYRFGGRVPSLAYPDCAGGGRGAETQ
# In short: as §1
# [8] = molecular target: T5, ELF3 (Homo sapiens, UniProt P78545 1-371); settings: protein: recombinant; tags: N-terminal GST; dsDNA, one strand shown
# T5 sequence: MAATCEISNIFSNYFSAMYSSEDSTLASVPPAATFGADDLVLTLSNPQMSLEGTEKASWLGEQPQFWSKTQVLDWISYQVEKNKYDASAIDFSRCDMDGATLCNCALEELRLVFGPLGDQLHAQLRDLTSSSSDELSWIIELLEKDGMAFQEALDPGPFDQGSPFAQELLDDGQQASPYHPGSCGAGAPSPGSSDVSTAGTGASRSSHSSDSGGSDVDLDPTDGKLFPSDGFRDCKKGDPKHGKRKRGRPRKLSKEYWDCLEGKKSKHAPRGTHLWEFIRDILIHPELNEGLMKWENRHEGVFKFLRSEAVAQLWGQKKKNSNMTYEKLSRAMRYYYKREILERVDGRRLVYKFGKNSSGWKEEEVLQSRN
# In short: as §1
# [9] = molecular target: CRX (Homo sapiens, UniProt O43186 1-299); settings: protein: recombinant; tags: N-terminal GST; dsDNA, one strand shown
# Chain of CRX (O43186 whole entry): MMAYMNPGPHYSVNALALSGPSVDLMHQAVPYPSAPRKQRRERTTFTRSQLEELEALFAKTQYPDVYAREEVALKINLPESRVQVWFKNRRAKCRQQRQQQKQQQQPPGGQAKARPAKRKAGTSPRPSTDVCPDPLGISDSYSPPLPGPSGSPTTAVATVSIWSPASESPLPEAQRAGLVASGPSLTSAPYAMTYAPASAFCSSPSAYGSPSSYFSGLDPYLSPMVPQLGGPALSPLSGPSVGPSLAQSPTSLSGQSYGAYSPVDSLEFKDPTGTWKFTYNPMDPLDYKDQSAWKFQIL
# In short: as §1
# [10] = molecular target: ETV1 (Homo sapiens, UniProt P50549 1-477); settings: protein: recombinant; tags: N-terminal GST; dsDNA, one strand shown
# Chain of ETV1 (P50549 whole entry): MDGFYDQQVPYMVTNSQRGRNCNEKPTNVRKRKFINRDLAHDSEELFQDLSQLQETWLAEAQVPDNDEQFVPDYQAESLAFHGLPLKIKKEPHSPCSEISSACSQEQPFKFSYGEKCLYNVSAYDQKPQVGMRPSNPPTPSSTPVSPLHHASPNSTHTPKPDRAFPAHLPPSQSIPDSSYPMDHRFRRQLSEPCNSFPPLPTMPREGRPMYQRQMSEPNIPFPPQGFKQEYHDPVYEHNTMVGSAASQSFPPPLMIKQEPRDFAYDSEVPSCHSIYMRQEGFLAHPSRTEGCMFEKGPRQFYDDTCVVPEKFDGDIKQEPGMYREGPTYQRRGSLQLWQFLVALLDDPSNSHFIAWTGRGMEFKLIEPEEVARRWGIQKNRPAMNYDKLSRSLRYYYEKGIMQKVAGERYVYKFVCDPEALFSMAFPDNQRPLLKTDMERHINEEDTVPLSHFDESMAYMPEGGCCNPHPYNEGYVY
# In short: as §1
# [11] = molecular target: T6, ERF (Homo sapiens, UniProt P50548 1-548); settings: protein: recombinant; tags: N-terminal GST; dsDNA, one strand shown
# T6 sequence: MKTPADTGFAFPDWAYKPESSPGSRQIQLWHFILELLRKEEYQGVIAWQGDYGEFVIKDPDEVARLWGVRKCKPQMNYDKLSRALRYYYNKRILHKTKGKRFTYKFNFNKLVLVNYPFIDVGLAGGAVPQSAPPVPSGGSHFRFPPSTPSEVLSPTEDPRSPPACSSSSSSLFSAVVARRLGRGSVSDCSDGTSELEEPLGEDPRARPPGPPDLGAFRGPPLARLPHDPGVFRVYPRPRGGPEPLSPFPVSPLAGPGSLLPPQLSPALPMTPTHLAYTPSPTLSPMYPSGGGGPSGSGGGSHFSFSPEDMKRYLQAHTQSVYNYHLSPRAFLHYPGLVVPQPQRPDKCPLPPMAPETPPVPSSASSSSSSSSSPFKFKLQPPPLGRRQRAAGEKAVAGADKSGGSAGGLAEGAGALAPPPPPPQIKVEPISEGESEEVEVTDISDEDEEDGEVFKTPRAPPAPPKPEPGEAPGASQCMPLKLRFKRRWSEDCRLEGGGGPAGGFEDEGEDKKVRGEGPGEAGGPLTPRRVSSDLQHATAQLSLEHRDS
# In short: as §1
# [12] = molecular target: T7, ETV3L (Homo sapiens, UniProt Q6ZN32 1-361); settings: protein: recombinant; tags: N-terminal GST; dsDNA, one strand shown
# T7 sequence: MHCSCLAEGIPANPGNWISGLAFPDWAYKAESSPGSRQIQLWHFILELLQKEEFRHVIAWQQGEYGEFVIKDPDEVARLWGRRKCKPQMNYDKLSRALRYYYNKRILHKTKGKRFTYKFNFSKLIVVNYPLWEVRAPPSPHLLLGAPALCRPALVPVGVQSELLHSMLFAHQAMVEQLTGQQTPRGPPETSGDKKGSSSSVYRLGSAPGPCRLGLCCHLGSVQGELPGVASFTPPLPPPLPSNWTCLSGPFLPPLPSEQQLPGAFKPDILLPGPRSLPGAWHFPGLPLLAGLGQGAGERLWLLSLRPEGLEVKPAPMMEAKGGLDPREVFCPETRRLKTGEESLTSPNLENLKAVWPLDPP
# In short: as §1
# [13] = molecular target: T8, ETS2 (Homo sapiens, UniProt P15036 1-469); settings: protein: recombinant; tags: N-terminal GST; dsDNA, one strand shown
# T8 sequence: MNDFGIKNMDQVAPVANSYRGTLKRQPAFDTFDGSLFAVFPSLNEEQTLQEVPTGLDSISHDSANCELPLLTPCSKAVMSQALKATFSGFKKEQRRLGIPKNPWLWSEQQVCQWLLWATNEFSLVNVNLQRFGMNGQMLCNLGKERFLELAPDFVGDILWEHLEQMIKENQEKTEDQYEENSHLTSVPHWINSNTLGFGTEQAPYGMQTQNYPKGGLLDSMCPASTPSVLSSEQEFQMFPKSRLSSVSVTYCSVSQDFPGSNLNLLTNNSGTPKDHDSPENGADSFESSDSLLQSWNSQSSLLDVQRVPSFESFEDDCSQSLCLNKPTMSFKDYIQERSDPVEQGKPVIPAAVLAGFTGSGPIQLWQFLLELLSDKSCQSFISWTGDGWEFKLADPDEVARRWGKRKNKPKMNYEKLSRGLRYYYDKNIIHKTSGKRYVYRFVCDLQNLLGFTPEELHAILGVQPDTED
# In short: as §1
# [14] = molecular target: T9, SPDEF (Homo sapiens, UniProt O95238 1-335); settings: protein: recombinant; tags: N-terminal GST; dsDNA, one strand shown
# T9 sequence: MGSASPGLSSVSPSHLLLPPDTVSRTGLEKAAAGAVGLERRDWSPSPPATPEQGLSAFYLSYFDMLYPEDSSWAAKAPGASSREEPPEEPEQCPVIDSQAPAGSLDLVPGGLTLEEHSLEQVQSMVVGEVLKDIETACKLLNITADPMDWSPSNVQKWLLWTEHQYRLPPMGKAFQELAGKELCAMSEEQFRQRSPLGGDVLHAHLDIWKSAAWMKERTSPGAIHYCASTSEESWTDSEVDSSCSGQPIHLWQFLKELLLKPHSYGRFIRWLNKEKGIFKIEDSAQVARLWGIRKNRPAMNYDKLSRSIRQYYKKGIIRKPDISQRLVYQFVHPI
# In short: as §1
# [15] = molecular target: T10, ETV7 (Homo sapiens, UniProt Q9Y603 1-341); settings: protein: recombinant; tags: N-terminal GST; dsDNA, one strand shown
# T10 sequence: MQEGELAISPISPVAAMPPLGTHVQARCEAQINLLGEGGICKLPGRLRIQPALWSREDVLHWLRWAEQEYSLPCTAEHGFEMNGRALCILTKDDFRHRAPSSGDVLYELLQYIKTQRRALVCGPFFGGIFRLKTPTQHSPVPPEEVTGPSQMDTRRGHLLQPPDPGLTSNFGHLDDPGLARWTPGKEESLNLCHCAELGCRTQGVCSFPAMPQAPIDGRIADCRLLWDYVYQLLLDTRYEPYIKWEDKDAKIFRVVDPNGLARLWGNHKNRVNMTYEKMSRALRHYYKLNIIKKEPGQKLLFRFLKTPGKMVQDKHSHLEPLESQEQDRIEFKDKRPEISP
# In short: as §1
# [16] = molecular target: T11, ELF5 (Homo sapiens, UniProt Q9UKW6-2 1-255); settings: protein: recombinant; tags: N-terminal GST; dsDNA, one strand shown
# T11 sequence: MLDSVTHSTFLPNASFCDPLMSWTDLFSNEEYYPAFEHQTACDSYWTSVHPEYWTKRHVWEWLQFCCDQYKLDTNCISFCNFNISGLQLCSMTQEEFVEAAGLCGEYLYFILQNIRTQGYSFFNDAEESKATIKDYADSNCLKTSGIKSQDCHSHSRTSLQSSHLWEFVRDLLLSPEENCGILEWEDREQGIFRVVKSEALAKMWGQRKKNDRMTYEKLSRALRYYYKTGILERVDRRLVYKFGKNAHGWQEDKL
# In short: as §1
# [17] = molecular target: T12, ETV3 (Homo sapiens, UniProt P41162-2 1-143); settings: protein: recombinant; tags: N-terminal GST; dsDNA, one strand shown
# T12 sequence: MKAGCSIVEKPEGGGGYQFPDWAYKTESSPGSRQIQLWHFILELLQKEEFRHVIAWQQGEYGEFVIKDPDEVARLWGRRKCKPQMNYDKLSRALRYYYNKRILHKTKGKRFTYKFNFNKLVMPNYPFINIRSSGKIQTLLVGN
# In short: as §1
# [18] = molecular target: ETV6 (Homo sapiens, UniProt P41212 1-452); settings: protein: recombinant; tags: N-terminal GST; dsDNA, one strand shown
# Chain of ETV6 (P41212 whole entry): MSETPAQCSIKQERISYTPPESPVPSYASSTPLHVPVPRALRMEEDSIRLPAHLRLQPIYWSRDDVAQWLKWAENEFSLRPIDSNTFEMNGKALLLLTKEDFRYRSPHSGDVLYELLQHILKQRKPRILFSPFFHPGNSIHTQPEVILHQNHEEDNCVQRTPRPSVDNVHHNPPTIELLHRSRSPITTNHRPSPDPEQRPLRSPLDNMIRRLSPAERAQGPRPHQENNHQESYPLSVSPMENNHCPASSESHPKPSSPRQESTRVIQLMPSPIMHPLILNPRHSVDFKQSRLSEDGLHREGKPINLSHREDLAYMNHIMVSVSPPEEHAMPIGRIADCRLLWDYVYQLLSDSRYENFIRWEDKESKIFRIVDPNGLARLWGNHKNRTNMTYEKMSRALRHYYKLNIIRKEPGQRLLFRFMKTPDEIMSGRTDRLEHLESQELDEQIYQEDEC
# In short: as §1
sequence,measurement,setting,value
CCTGAA,binding signal,[1],"1.4 fold enrichment (6-mer frequency, TF over GST control)"
same,binding signal,[2],"1.38 fold enrichment (6-mer frequency, TF over GST control)"
same,binding signal,[3],"1.54 fold enrichment (6-mer frequency, TF over GST control)"
same,binding signal,[4],"1.28 fold enrichment (6-mer frequency, TF over GST control)"
same,binding signal,[5],"1.31 fold enrichment (6-mer frequency, TF over GST control)"
same,binding signal,[6],"1.41 fold enrichment (6-mer frequency, TF over GST control)"
same,binding signal,[7],"1.47 fold enrichment (6-mer frequency, TF over GST control)"
same,binding signal,[8],"1.21 fold enrichment (6-mer frequency, TF over GST control)"
same,binding signal,[9],"1.22 fold enrichment (6-mer frequency, TF over GST control)"
same,binding signal,[10],"1.38 fold enrichment (6-mer frequency, TF over GST control)"
same,binding signal,[11],"1.37 fold enrichment (6-mer frequency, TF over GST control)"
same,binding signal,[12],"1.35 fold enrichment (6-mer frequency, TF over GST control)"
same,binding signal,[13],"1.33 fold enrichment (6-mer frequency, TF over GST control)"
same,binding signal,[14],"1.48 fold enrichment (6-mer frequency, TF over GST control)"
same,binding signal,[15],"1.22 fold enrichment (6-mer frequency, TF over GST control)"
same,binding signal,[16],"1.5 fold enrichment (6-mer frequency, TF over GST control)"
same,binding signal,[17],"1.4 fold enrichment (6-mer frequency, TF over GST control)"
same,binding signal,[18],"1.27 fold enrichment (6-mer frequency, TF over GST control)"

# Source: PMC7862700, “An all-to-all approach to the identification of sequence-specific readers for epigenetic DNA modifications on cytosine”
